# Reference: PubChem BioAssay (NCATS)
# Records with an inconclusive call do not appear. Calls of active or inactive are those of the source. Calls come from the whole dose curve; as a rule, active = well fitted curve in the direction sought with a large enough effect; inconclusive = small, poorly fitted or top-dose-only effect, or another doubt; inactive = no such curve, though single readings can be large; an effect the other way counts as inactive or inconclusive.
# System: not listed separately
# Assay: Primary qHTS for inhibitors of La Crosse Virus (LACV) - induced cell death in SH-SY5Y cells (AID 1508616);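 note: higher means more rescue of cells from virus-induced death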
# Details: SH-SY5Y LACV cytopathicity rescue, ATP luminescence, 6 d; series mostly up to 9.63 µM
# Procedure, shortened: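 SH-SY5Y cells (6000/well) plated 24 h, then given compounds by pin transfer and LACV at 0.01 MOI for 6 days at 37C. Viability measured by ATPLite luminescence, normalized to infected DMSO and uninfected DMSO.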
# Note: top concentration of the series differs between compounds.
row,Compound,outcome
1,O=C1C(I)=CC(=C(c2cc(I)c(O)c(I)c2)c2ccccc2C(=O)O)C=C1I,inactive
2,CCCCCCCCc1ccc(O)cc1,inactive
3,CCCCCCCCCC(CC)c1ccc(S(=O)(=O)O)cc1 (configuration not stated),inactive
4,CS(=O)(=O)c1ccc(C(=O)C2C(=O)CCCC2=O)c([N+](=O)[O-])c1,inactive
5,O=[N+]([O-])c1c2ccccc2cc2ccccc12,inactive
6,CCCN(CCC)c1c([N+](=O)[O-])cc(S(N)(=O)=O)cc1[N+](=O)[O-],inactive
7,Nc1ccc(Sc2ccc(N)cc2)cc1,inactive
8,COc1nn(CSP(=S)(OC)OC)c(=O)s1,inactive
9,O=S(=O)(O)C(F)(F)C(F)(F)C(F)(F)C(F)(F)C(F)(F)C(F)(F)C(F)(F)C(F)(F)F,inactive

# Biological target: Calcium and integrin-binding protein 1 (Homo sapiens) (UniProt Q99828)
# Sequence (Q99828 whole entry, looked up): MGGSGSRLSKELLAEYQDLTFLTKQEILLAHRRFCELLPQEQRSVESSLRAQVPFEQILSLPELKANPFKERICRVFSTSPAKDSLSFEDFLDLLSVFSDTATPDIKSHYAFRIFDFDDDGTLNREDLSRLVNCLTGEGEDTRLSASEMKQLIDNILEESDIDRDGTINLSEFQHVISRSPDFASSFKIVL
# Assay: Primary qHTS for Identification of Calcium Integrin Binding Protein 1 (CIB1) Competitor (AID 1508620);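 note: GST tagged CIB1 binding a fluorescein labelled alphaIIb integrin peptide tracer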
# Details: CIB1-GST / FITC-alphaIIb peptide fluorescence polarization; series mostly up to 57.7 µM
# Procedure, shortened: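 CIB1-GST (1 uM final) and compound incubated 15 min at room temperature before adding FITC-alphaIIb peptide tracer (100 nM final). Competition for binding read by fluorescence polarization (ex 480, em 540) after another 15 min at room temperature.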
row,Compound,outcome
1,CC=C(C)C(=O)O[C@H]1C(C)=C2[C@@H]3OC(=O)[C@@](C)(O)[C@@]3(O)[C@@H](OC(=O)CCC)C[C@](C)(OC(C)=O)[C@@H]2[C@@H]1OC(=O)CCCCCCC,inactive
2,CC(C)(C)[C@]1(O)C[C@@H]2OC(=O)C[C@@]23C(=O)O[C@@H]2OC(=O)[C@H](O)C213 (some centres not stated),inactive
3,CC(C)[C@H]1C(=O)N[C@H](CO)Cc2c[nH]c3cccc(c23)N1C,inactive
4,CCCCCCCCc1ccc(O)cc1,inactive
5,CCCCCCCCCC(CC)c1ccc(S(=O)(=O)O)cc1 (configuration not stated),inactive
6,C[C@@H]1CC[C@@]2(OC1)O[C@H]1C[C@H]3[C@@H]4CC=C5C[C@@H](O[C@@H]6O[C@H](CO)[C@@H](O[C@@H]7O[C@@H](C)[C@H](O)[C@@H](O)[C@@H]7O)[C@H](O)[C@@H]6O[C@@H]6O[C@@H](C)[C@H](O)[C@@H](O)[C@@H]6O)CC[C@]5(C)[C@@H]4CC[C@]3(C)[C@@H]1[C@H]2C,inactive
7,CC(=Cc1csc(C)n1)[C@@H]1C[C@H]2O[C@@H]2CCC[C@H](C)[C@@H](O)[C@@H](C)C(=O)C(C)(C)[C@@H](O)CC(=O)O1,inactive
8,COC1=C[C@@H]2[C@@H]3Cc4ccc(OC)c(O)c4[C@]2(CCN3C)CC1=O,inactive
9,C#C[C@]1(O)C=C[C@@H]2[C@@H]3CCC4=CC(=O)CC[C@@H]4[C@H]3CC[C@@]21CC,inactive
10,O=[N+]([O-])c1ncc[nH]1,inactive
11,C[C@]12CCC(=O)C(O)=C1CC[C@@H]1[C@H]3CCC(=O)[C@@]3(C)CC[C@@H]12,inactive
12,CCCCCC[C@H]1C(=O)O[C@H](C)[C@H](NC(=O)c2cccc(NC=O)c2O)C(=O)O[C@@H](C)[C@@H]1OC(=O)CC(C)C,inactive
13,CC(=O)O[C@@]12CO[C@H]1C[C@H](O)[C@@]1(C)C(=O)[C@H](O)C3=C(C)[C@@H](O)C[C@@](O)([C@@H](OC(=O)c4ccccc4)[C@@H]21)C3(C)C,inactive
14,CCCN(CCC)c1c([N+](=O)[O-])cc(S(N)(=O)=O)cc1[N+](=O)[O-],inactive
15,CCOC(=O)c1cncn1[C@H](C)c1ccccc1,inactive
16,COC1=CC(C)=C[C@@H](C)[C@@H](O)[C@@H](C)CC(C)=CC=C[C@H](OC)[C@H]([C@@H](C)[C@@H](O)[C@H](C)[C@@]2(O)C[C@@H](O)[C@H](C)[C@@H](C(C)C)O2)OC1=O,inactive
17,CO[C@H]1CCC(O[C@H]2C[C@H]([C@]3(C)CC[C@]4(C[C@H](O)[C@@H](C)[C@@H]([C@@H](C)C=C(C)C(=O)[C@H](C)C[C@H](C)C(=O)O)O4)O3)O[C@]3(O[C@@H]([C@H]4O[C@@](O)(CO)[C@H](C)C[C@H]4C)C[C@H]3C)[C@H]2C)O[C@H]1C (some centres not stated),inactive
18,C[C@H]1CCCC=CC2C[C@H](O)C[C@@H]2[C@H](O)C=CC(=O)O1 (some centres not stated),inactive
19,CN1CCN(c2ccc([N+](=O)[O-])c3no[n+]([O-])c23)CC1,inactive
20,CCNC(=O)CC1N=C(c2ccc(Cl)cc2)c2cc(OC)ccc2-n2c(C)nnc21 (configuration not stated),inactive
21,O=C1C=CC[C@@H]2[C@H]3CCCN4CCC[C@@H](CN12)[C@@H]34,inactive
22,N#C[C@H](O[C@@H]1O[C@H](CO[C@@H]2O[C@H](CO)[C@H](O)[C@H](O)[C@H]2O)[C@H](O)[C@H](O)[C@H]1O)c1ccccc1,inactive
23,CC(C)(C)c1cc(C=C(C#N)C#N)cc(Br)c1O,inactive
24,Nc1ccc(N=Nc2ccccc2)cc1,inactive
25,CC(C)N[C@@H]1CCn2c(=O)[nH]c3cccc(c32)[C@@H]1O,inactive
26,C[C@]12CC[C@H]3[C@@H](CCC4=CC(=O)CC[C@@]43C)[C@H]1CC[C@H]2OC(=O)CCC1CCCC1,inactive
27,O=S(=O)(O)C(F)(F)C(F)(F)C(F)(F)C(F)(F)C(F)(F)C(F)(F)C(F)(F)C(F)(F)F,inactive
28,C=CCON=C(C[C@H]1O[C@@H]2O[C@]3(C)CC[C@@H]4[C@H](C)CC[C@@H]([C@H]1C)[C@@]24OO3)[C@H]1O[C@@H]2O[C@]3(C)CC[C@H]4[C@H](C)CC[C@@H]([C@@H]1C)[C@@]24OO3,inactive
